Measured values as given in the supplement of paper PMC8728848.
Only a selection was taken, and the strongest signals are over-represented in it overall.

Legend:
Test in all cases: glycan array binding signal (z-score within array); higher = stronger binding
Conditions in all cases: glycan notation: IUPAC condensed, linker removed
[1] = target: Fuc(a1-2)Gal(b1-3)GlcNAc(b1-2)Man(a1-3)[Fuc(a1-2)Gal(b1-3)GlcNAc(b1-2)Man(a1-6)]Man(b1-4)GlcNAc(b1-4)GlcNAc
Outline: (§1)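 The Consortium for Functional Glycomics database supplied 3228 glycan arrays, of which those lacking an available protein sequence were dropped. The binding signal, a within-array Z-score, was averaged across arrays of the same protein sequence and across linkers. Negative scores can be read as non-binding.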

[2] = target: Fuc(a1-2)Gal(b1-3)[Fuc(a1-4)]GlcNAc(b1-2)Man(a1-3)[Fuc(a1-2)Gal(b1-3)[Fuc(a1-4)]GlcNAc(b1-2)Man(a1-6)]Man(b1-4)GlcNAc(b1-4)[Fuc(a1-6)]GlcNAc(b1-4)[Fuc(a1-6)]GlcNAc
Outline: as §1

[3] = target: Fuc(a1-2)Gal(b1-4)GlcNAc(b1-3)Gal(b1-4)GlcNAc(b1-2)Man(a1-3)[Fuc(a1-2)Gal(b1-4)GlcNAc(b1-3)Gal(b1-4)GlcNAc(b1-2)Man(a1-6)]Man(b1-4)GlcNAc(b1-4)GlcNAc
Outline: as §1

[4] = target: Fuc(a1-2)[Gal(a1-3)]Gal(b1-4)GlcNAc(b1-2)Man(a1-3)[Fuc(a1-2)[Gal(a1-3)]Gal(b1-4)GlcNAc(b1-2)Man(a1-6)]Man(b1-4)GlcNAc(b1-4)GlcNAc
Outline: as §1

[5] = target: Fuc(a1-2)[GalNAc(a1-3)]Gal(b1-4)GlcNAc(b1-3)Gal(b1-4)GlcNAc(b1-3)Gal(b1-4)GlcNAc
Outline: as §1

[6] = target: Fuc(a1-2)[GalNAc(a1-3)]Gal(b1-4)[Fuc(a1-3)]GlcNAc
Outline: as §1

[7] = target: Fuc(a1-3)[Gal(b1-4)]GlcNAc(b1-2)Man
Outline: as §1

[8] = target: Fuc(a1-3)[Gal(b1-4)]GlcNAc(b1-2)Man(a1-3)[Fuc(a1-3)[Gal(b1-4)]GlcNAc(b1-2)Man(a1-6)]Man(b1-4)GlcNAc(b1-4)GlcNAc
Outline: as §1

[9] = target: Gal(a1-3)[Gal(a1-4)]Gal(b1-4)GlcNAc
Outline: as §1

[10] = target: Gal(b1-3)GalNAc(b1-4)Gal(b1-4)Glc
Outline: as §1

[11] = target: Gal(b1-3)[Fuc(a1-4)]GlcNAc(b1-3)Gal(b1-4)[Fuc(a1-3)]GlcNAc
Outline: as §1

[12] = target: Gal(b1-3)[Neu5Ac(b2-6)]GalNAc
Outline: as §1

[13] = target: Gal(b1-4)GlcNAc
Outline: as §1

[14] = target: Gal(b1-4)GlcNAc(a1-6)Gal(b1-4)GlcNAc
Outline: as §1

[15] = target: Gal(b1-4)GlcNAc(b1-2)Man(a1-3)[Man(a1-6)]Man(b1-4)GlcNAc(b1-4)GlcNAc
Outline: as §1

[16] = target: Gal(b1-4)GlcNAc(b1-2)[Gal(b1-4)GlcNAc(b1-6)]Man(a1-6)[Gal(b1-4)GlcNAc(b1-2)Man(a1-3)]Man(b1-4)GlcNAc(b1-4)[Fuc(a1-6)]GlcNAc
Outline: as §1

[17] = target: Gal(b1-4)GlcNAc(b1-3)Gal(b1-4)GlcNAc(b1-2)[Gal(b1-4)GlcNAc(b1-3)Gal(b1-4)GlcNAc(b1-6)]Man(a1-6)[Gal(b1-4)GlcNAc(b1-3)Gal(b1-4)GlcNAc(b1-2)Man(a1-3)]Man(b1-4)GlcNAc(b1-4)GlcNAc
Outline: as §1

[18] = target: Gal(b1-4)GlcNAc(b1-3)Gal(b1-4)GlcNAc(b1-2)[Gal(b1-4)GlcNAc(b1-3)Gal(b1-4)GlcNAc(b1-6)]Man(a1-6)[Gal(b1-4)GlcNAc(b1-3)Gal(b1-4)GlcNAc(b1-2)Man(a1-3)]Man(b1-4)GlcNAc(b1-4)[Fuc(a1-6)]GlcNAc
Outline: as §1

[19] = target: Gal(b1-4)GlcNAc(b1-3)Gal(b1-4)GlcNAc(b1-3)Gal(b1-4)GlcNAc(b1-2)Man(a1-3)[Gal(b1-4)GlcNAc(b1-3)Gal(b1-4)GlcNAc(b1-3)Gal(b1-4)GlcNAc(b1-2)Man(a1-6)]Man(b1-4)GlcNAc(b1-4)[Fuc(a1-6)]GlcNAc
Outline: as §1

[20] = target: Gal(b1-4)GlcNAc(b1-3)Gal(b1-4)GlcNAc(b1-6)[Gal(b1-3)]GalNAc
Outline: as §1

[21] = target: Gal(b1-6)Gal
Outline: as §1

[22] = target: GalNAc(b1-4)GlcNAc(b1-2)Man
Outline: as §1

[23] = target: GalNAc3S(b1-4)GlcNAc
Outline: as §1

[24] = target: Glc(b1-6)Glc
Outline: as §1

B1: BT4246 (Bacteroides thetaiotaomicron), Q89ZX5 (protein)
chain: MGSSHHHHHHENLYFQGHMASDYLDVVPPEQPNIDDAMSSPTRALGFLYSCYGGVSTDLPSAYLGEINSTTDEYVLPYSWNTDGYWGAYAFNTASSTNQDWLWGTTYQYIGQCYLFLQKLENAGSDIASDAEKEQWRAECQFLVAYYHFATLRRYGPIPITDSYIPMDTPTSEYNGRFHFDYCVDWIANQLDEAAKVLPANRTVTNEWGRATSTIAKAVKARLLLYAASPLWNGSFPYPNWQNENFETPGYGKALVSNTYDKSKWERALAACQEALTLATTSGDRELYDDDEYYSRQSLNLPFVPGVADVEDNKEFLKNVMKMRYAVSTRESEGNKEIIWGLSNQFDFYSRYPLRILKKSDGTWHAGYSGVSPTLYTFEHFYTANGKLPEKDLDFTPSSEWFESAGISSREDIIKLNVGREPRFYAWMAFDGGDYGTKFAAGSPLKLEMRNSEMHGYNPSLFNRDHSVTGFLTQKFVDPVTEFYTAGGSTSGTSAPTILFRLAELYLNVAECHAALGNTQEAIDALNPVRERAGIPKLTLADITNNMTIKDWVHNERFVELWNEGHRFFDVRRWAEGAKYFGANKREGLNAEVQSPTFEEFNKRTTVDAPYVWENRMYLNPVFYNEVYKNPQMVQAPGY
glycan array binding signal (z-score) [1]: 3.2
glycan array binding signal (z-score) [2]: -0.111
glycan array binding signal (z-score) [3]: 0.084
glycan array binding signal (z-score) [4]: 2.43
glycan array binding signal (z-score) [5]: 0.74
glycan array binding signal (z-score) [6]: -2.1
glycan array binding signal (z-score) [7]: 0.571
glycan array binding signal (z-score) [8]: -0.536
glycan array binding signal (z-score) [9]: 0.656
glycan array binding signal (z-score) [10]: 2.02
glycan array binding signal (z-score) [11]: -0.234
glycan array binding signal (z-score) [12]: -0.388
glycan array binding signal (z-score) [13]: -1.31
glycan array binding signal (z-score) [14]: -0.67
glycan array binding signal (z-score) [15]: 2.35
glycan array binding signal (z-score) [16]: -0.607
glycan array binding signal (z-score) [17]: 2.71
glycan array binding signal (z-score) [18]: 0.32
glycan array binding signal (z-score) [19]: 0.125
glycan array binding signal (z-score) [20]: -0.514
glycan array binding signal (z-score) [21]: 0.501
glycan array binding signal (z-score) [22]: -0.775
glycan array binding signal (z-score) [23]: 1.88
glycan array binding signal (z-score) [24]: -2.27
